PubChem BioAssay (Tox21)
Records with an inconclusive call do not appear. Calls of active or inactive are those of the source. Unless noted, calls come from the whole dose curve; as a rule, active = well fitted curve in the direction sought with a large enough effect in the repeat runs; inconclusive = weak or mixed curves; inactive = no such curve, though single readings can be large; an effect the other way counts as inactive or inconclusive.

Legend:
[1] = qHTS assay to identify small molecule antagonists of the thyroid receptor (TR) signaling pathway - cell viability counter screen (AID 743064); note: nearly all actives have a fitted effect of over 50% in size
Summary of the method: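 CellTiter-Fluor readout, 30 min at 37 °C/5% CO2, following 23.5 h incubation of GH3.TRE-Luc cells with test compound and 1 nM T3 (final).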

[2] = qHTS assay to identify small molecule antagonists of the thyroid receptor (TR) signaling pathway (AID 743065); note: series mostly up to about 70 µM; nearly all actives have a fitted effect of over 55% in size
Summary of the method: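 GH3.TRE-Luc rat pituitary cells (two TREs driving luciferase) were dosed with compound, then stimulated with 1 nM T3 (final) for 23.5 h at 37 C. ONE-Glo luminescence was the read-out, with CellTiter-Fluor fluorescence as the cytotoxicity counter-screen.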

[3] = test system: thyroid hormone receptor (rat, GH3 cells); test: qHTS assay to identify small molecule agonists of the thyroid receptor (TR) signaling pathway (AID 743066; calls by dose curve)
[4] = target: Estrogen receptor (Homo sapiens) (UniProt P03372); test: qHTS assay to identify small molecule antagonists of the estrogen receptor alpha (ER-alpha) signaling pathway (AID 743069; active = well fitted curve in the direction sought with a large enough effect in the signal ratio in the repeat runs, not every such curve was filed as active; the % refers to the signal ratio)
Summary of the method: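 HEK293 ER-alpha-UAS-bla GripTite cells, held overnight in 2% charcoal-stripped FBS, 5,000 cells/well, preincubated 4 h, then compound plus 17beta-estradiol for 18 h at 37C. Beta-lactamase read by LiveBLAzer B/G FRET substrate, 2 h at room temperature.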

[5] = qHTS assay to identify small molecule antagonists of the estrogen receptor alpha (ER-alpha) signaling pathway - cell viability counter screen (AID 743074; calls by dose curve;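 note: HEK293 cells carrying ER-alpha-UAS-bla reporter stimulated with 17beta-estradiol; nearly all actives have a fitted effect of over 45% in size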)
[6] = target: Estrogen receptor (Homo sapiens) (UniProt P03372); test: qHTS assay to identify small molecule agonists of the estrogen receptor alpha (ER-alpha) signaling pathway (AID 743075; calls by dose curve)
[7] = target: Estrogen receptor (Homo sapiens) (UniProt P03372); test: qHTS assay to identify small molecule agonists of the estrogen receptor alpha (ER-alpha) signaling pathway using the BG1 cell line (AID 743079); note: nearly all actives have a fitted effect of over 20% in size
[8] = qHTS assay to identify small molecule antagonists of the estrogen receptor alpha (ER-alpha) signaling pathway using the BG1 cell line (AID 743080; calls by dose curve;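 note: BG1 cells stimulated with 17beta-estradiol alongside compound; series mostly up to about 70 µM; nearly all actives have a fitted effect of over 25% in size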)
Summary of the method: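 Quantitative HTS on the Tox21 10K library: BG1 cells with endogenous ER-alpha and ERE-luciferase reporter, 17beta-estradiol stimulation, 21.5 h compound exposure, luminescence endpoint with parallel fluorescence cytotoxicity counter-read.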

[9] = qHTS assay to identify small molecule antagonists of the estrogen receptor alpha (ER-alpha) signaling pathway using the BG1 cell line - cell viability counter screen (AID 743081);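 note: compound given together with 17beta-estradiol as the ER stimulus; series mostly up to about 70 µM; nearly all actives have a fitted effect of over 45% in size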
[10] = target: Aromatase (Homo sapiens) (UniProt P11511); test: qHTS assay to identify aromatase inhibitors (AID 743083); note: series mostly up to about 70 µM; nearly all actives have a fitted effect of over 55% in size
[11] = qHTS assay to identify aromatase inhibitors - cell viability counter screen (AID 743084);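 note: cells stimulated with testosterone during compound exposure; nearly all actives have a fitted effect of over 55% in size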
[12] = qHTS assay to identify small molecule that activate the aryl hydrocarbon receptor (AhR) signaling pathway - cell viability counter screen (AID 743086);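 note: HepG2 liver cells carrying the AhR DRE luciferase reporter; series mostly up to about 70 µM; nearly all actives have a fitted effect of over 45% in size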
Summary of the method: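 HepG2-AhR-luc (HG2L7.5c1) cells, 4000/well, treated 24 h at 37 C with compound; viability measured as CellTiter-Fluor fluorescence after 30 min in the same wells as the luciferase read.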

[13] = target: Peroxisome proliferator-activated receptor gamma (Homo sapiens) (UniProt P37231); test: qHTS assay to identify small molecule agonists of the peroxisome proliferator-activated receptor gamma (PPARg) signaling pathway (AID 743094; active = well fitted activation curve with a large enough effect in the signal ratio in the repeat runs, not every such curve was filed as active; the % refers to the signal ratio)
Summary of the method: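 Compounds dissolved in DMSO were added to PPARg UAS-bla HEK293H cells for 17 h at 37C, and reporter expression was quantified by fluorescence intensity after 1 h with LiveBLAzer B/G FRET substrate.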

[14] = target: Peroxisome proliferator-activated receptor gamma (Homo sapiens) (UniProt P37231); test: qHTS assay to identify small molecule antagonists of the peroxisome proliferator-activated receptor gamma (PPARg) signaling pathway (AID 743191; calls by dose curve; note: series mostly up to about 63 µM; nearly all actives have a fitted effect of over 30% in size)
Summary of the method: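 GeneBLAzer PPARg UAS-bla HEK293H cells, 5 h post-plating, exposed to compounds 17 h at 37C. LiveBLAzer B/G FRET substrate added for 1 h at room temperature; beta-lactamase reporter read by fluorescence intensity.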

[15] = qHTS assay to identify small molecule antagonists of the peroxisome proliferator-activated receptor gamma (PPARg) signaling pathway - cell viability counter screen (AID 743194); note: nearly all actives have a fitted effect of over 55% in size
Summary of the method: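 Cytotoxicity counter screen in PPARg-bla HEK293H cells, same wells as reporter assay. Compounds plus 50 nM rosiglitazone (final) for 17 h at 37 C, then viability read by CellTiter-Glo luminescence.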

[16] = qHTS assay for small molecule agonists of the antioxidant response element (ARE) signaling pathway (AID 743202; active = well fitted activation curve with a large enough effect in the signal ratio in the repeat runs, not every such curve was filed as active; the % refers to the signal ratio)
Summary of the method: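 ARE-bla HepG2 cells (beta-lactamase reporter under the antioxidant response element), plated 5 hours, then exposed to compounds 16 hours at 37 C. LiveBLAzer B/G FRET substrate added for 2 hours at room temperature; fluorescence intensity read.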

[17] = qHTS assay for small molecule agonists of the antioxidant response element (ARE) signaling pathway - cell viability counter screen (AID 743203; calls by dose curve; note: nearly all actives have a fitted effect of over 55% in size)
Summary of the method: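 Following 16 hrs of compound treatment at 37C, HepG2 cells with an ARE-controlled beta-lactamase gene were lysed with CellTiter-Glo. Luminescence was read after 30 min at room temperature.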

[18] = qHTS assay for small molecule activators of the heat shock response signaling pathway - cell viability counter screen (AID 743209); note: nearly all actives have a fitted effect of over 50% in size
Summary of the method: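 Readout: CellTiter-Glo luminescence, 30 min at room temperature. System: HSE-bla HeLa cells, 1500/well, plated overnight. Treatment: compounds in DMSO, 5 h at 37 C.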

[19] = qHTS assay for small molecule activators of the heat shock response signaling pathway (AID 743210; active = well fitted activation curve with a large enough effect in the signal ratio in the repeat runs, with a control signal flat, not every such curve was filed as active; the % refers to the signal ratio; note: series mostly up to about 63 µM)
Summary of the method: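 HSE-bla HeLa cells (beta-lactamase reporter under heat shock response elements), plated overnight, then exposed to compounds 5 h at 37 C; LiveBLAzer B/G FRET substrate added, 2.5 h at room temperature, fluorescence intensity read.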

[20] = target: Aryl hydrocarbon receptor (Homo sapiens) (UniProt P35869); test: qHTS assay to identify small molecule that activate the aryl hydrocarbon receptor (AhR) signaling pathway (AID 743085);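 note: HG2L7.5c1 human HepG2 liver cells with stably integrated DRE-driven firefly reporter; series mostly up to about 70 µM; nearly all actives have a fitted effect of over 15% in size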
Summary of the method: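 Stably transfected human liver carcinoma cells (HG2L7.5c1; 20 DRE-firefly luciferase) were incubated 5 h, dosed, and kept 24 h at 37C. Agonism was scored from increased luciferase luminescence.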

Measured: Potency

Estrogen receptor (Homo sapiens), sequence (P03372 whole entry, looked up): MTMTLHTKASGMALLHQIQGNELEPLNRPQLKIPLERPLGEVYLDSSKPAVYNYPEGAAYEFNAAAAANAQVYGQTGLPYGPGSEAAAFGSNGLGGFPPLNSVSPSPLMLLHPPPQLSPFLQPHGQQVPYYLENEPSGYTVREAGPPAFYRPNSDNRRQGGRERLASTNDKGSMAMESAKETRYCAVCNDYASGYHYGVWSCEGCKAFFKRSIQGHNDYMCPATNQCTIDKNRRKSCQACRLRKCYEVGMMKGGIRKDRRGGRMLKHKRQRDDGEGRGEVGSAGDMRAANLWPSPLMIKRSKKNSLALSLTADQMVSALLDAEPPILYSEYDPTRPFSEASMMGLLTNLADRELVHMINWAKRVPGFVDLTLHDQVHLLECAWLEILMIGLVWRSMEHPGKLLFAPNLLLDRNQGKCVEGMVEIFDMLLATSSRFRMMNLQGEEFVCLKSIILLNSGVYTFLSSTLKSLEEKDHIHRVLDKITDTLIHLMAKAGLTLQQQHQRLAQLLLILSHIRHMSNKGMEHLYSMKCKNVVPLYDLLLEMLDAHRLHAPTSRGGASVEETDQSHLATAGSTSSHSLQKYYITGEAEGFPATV
Aryl hydrocarbon receptor (Homo sapiens), sequence (P35869 whole entry, looked up): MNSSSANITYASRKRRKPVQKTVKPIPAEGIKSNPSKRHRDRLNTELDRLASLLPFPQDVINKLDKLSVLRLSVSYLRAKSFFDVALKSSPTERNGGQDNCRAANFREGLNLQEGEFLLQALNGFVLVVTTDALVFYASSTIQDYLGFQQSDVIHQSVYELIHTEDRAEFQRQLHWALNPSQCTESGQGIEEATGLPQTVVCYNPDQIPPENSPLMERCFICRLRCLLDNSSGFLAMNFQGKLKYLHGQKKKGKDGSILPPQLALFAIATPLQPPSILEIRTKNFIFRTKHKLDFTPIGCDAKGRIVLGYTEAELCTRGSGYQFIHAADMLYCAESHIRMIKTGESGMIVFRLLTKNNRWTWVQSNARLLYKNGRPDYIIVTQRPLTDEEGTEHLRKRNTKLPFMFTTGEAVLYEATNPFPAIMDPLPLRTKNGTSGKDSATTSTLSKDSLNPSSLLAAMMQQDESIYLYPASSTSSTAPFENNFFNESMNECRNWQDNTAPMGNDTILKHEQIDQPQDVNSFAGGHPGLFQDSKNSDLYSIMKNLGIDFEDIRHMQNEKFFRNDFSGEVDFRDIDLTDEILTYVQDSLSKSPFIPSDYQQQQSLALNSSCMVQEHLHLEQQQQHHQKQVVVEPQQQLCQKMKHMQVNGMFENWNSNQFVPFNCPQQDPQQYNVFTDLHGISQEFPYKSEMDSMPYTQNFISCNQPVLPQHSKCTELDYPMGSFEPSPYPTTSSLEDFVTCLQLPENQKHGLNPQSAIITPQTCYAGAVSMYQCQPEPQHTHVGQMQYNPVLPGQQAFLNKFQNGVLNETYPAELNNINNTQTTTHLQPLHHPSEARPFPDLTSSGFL
Aromatase (Homo sapiens), sequence (P11511 whole entry, looked up): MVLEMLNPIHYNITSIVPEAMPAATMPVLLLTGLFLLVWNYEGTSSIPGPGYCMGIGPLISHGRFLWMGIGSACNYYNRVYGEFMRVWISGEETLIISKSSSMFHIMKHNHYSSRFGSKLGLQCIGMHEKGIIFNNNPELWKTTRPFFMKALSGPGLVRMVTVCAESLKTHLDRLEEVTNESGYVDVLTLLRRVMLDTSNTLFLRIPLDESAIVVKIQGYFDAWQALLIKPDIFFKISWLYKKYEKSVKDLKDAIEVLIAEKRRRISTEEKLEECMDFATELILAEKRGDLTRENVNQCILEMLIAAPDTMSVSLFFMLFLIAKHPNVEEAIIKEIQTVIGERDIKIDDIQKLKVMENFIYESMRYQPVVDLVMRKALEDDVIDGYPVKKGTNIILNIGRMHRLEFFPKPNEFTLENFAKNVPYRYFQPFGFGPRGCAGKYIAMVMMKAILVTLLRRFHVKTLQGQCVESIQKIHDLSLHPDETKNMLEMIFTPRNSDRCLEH
Peroxisome proliferator-activated receptor gamma (Homo sapiens), sequence (P37231 whole entry, looked up): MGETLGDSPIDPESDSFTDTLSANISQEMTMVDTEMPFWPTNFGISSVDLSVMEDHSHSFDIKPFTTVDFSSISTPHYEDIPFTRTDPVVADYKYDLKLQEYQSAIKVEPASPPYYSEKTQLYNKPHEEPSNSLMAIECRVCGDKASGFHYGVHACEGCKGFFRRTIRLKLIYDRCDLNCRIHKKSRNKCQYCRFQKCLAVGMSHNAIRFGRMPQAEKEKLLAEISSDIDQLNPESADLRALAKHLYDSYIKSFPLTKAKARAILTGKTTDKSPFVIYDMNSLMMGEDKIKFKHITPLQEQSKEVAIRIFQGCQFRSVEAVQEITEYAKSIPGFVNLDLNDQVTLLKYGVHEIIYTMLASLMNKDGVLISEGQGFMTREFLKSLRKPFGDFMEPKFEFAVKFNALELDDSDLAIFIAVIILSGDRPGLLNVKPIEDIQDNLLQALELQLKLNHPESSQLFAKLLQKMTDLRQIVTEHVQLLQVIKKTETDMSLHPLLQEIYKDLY

CN(C)Cc1ccccc1O
not listed: [20]
inactive: all other assays above

FC(F)(F)c1cccc(Cl)c1
not listed: [13] | [14] | [19]
inactive: all other assays above

CC(=O)OCC=C(C)C
not listed: [16]
inactive: all other assays above

CC(C)NC[C@@H](O)COc1ccc(CC(N)=O)cc1
not listed: [9] | [10] | [13] | [14] | [17]
inactive: all other assays above

NC(=O)c1cccc([N+](=O)[O-])c1
not listed: [12]
inactive: all other assays above

CCCCC(CC)COC(=O)CCCCC(=O)OCc1ccccc1 (centres undefined)
not listed: [13] | [14] | [16]
inactive: all other assays above

C=Cc1cccc(C)c1
not listed: [14] | [16]
inactive: all other assays above
